Results on eight molecules are retold here after publication PMC5540273 (PLoS ONE, 2017).

One experiment has as its system FYN. The settings on record: concentration: 1 μM, replicates: in singlicate; n = 1.
A further experiment concerns GAK. The settings on record: concentration: 1 μM, replicates: in singlicate; n = 1.
Another experiment has as its system T1, GCN2(Kin.Dom.2,S808G).
T1 construct: gene EIF2AK4
The following applies: concentration: 1 μM, replicates: in singlicate; n = 1.

In a further experiment the test system is GRK1. The settings on record: concentration: 1 μM, replicates: in singlicate; n = 1.
In the next experiment the test system is T2, GRK2.
T2 construct: gene ADRBK1
The following applies: concentration: 1 μM, replicates: in singlicate; n = 1.

For the next experiment, the system named is T3, GRK3.
T3 construct: gene ADRBK2
The settings on record: concentration: 1 μM, replicates: in singlicate; n = 1.

Another experiment deals with GRK4. The following applies: concentration: 1 μM, replicates: in singlicate; n = 1.
The subject of a further experiment is GRK7. The following applies: concentration: 1 μM, replicates: in singlicate; n = 1.
The subject of a further experiment is GSK3A. The following applies: concentration: 1 μM, replicates: in singlicate; n = 1.
For another experiment, the system named is GSK3B. The following applies: n = 1.
For the next experiment, the system named is T4, HASPIN.
T4 construct: gene GSG2
The following applies: concentration: 1 μM, replicates: in singlicate; n = 1.

The test system of a further experiment is HCK. The settings on record: concentration: 1 μM, replicates: in singlicate; n = 1.
In another experiment the test system is HIPK1. The settings on record: concentration: 1 μM, replicates: in singlicate; n = 1.
Another experiment concerns HIPK2. The following applies: concentration: 1 μM, replicates: in singlicate; n = 1.
The next experiment relates to HIPK3. The settings on record: concentration: 1 μM, replicates: in singlicate; n = 1.
A further experiment concerns HIPK4. The following applies: concentration: 1 μM, replicates: in singlicate; n = 1.
Another experiment deals with HPK1. The settings on record: concentration: 1 μM, replicates: in singlicate; n = 1.
In a further experiment the test system is HUNK. The settings on record: concentration: 1 μM, replicates: in singlicate; n = 1.
The next experiment relates to ICK. The following applies: concentration: 1 μM, replicates: in singlicate; n = 1.
The next experiment has as its system IGF1R. The settings on record: concentration: 1 μM, replicates: in singlicate; n = 1.
Setting [1] is: concentration: 1 μM, replicates: in singlicate.

Read-outs that look alike come from different tables or passages of the source.
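Note: KINOMEscan kinase panel screen.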

For `CN(C)S(=O)(=O)c1cc(-c2ccc3nccc(-c4cccc(S(N)(=O)=O)c4)c3c2)cnc1N` [GSK1669921], the “%Inh” value in the experiment with FYN came to 28%; in the experiment with GAK, 28%; in the experiment on GCN2(Kin.Dom.2,S808G), 0%; in the experiment on GRK1, 5%; in the experiment on GRK2, 0%; with GRK3, 0%. The “%Inh” value is recorded as 12% in the experiment with GRK4; 8% in the experiment on GRK7; 0% with GSK3A; 3% with GSK3B (setting [1]); 71% in the experiment with HASPIN; 0% in the experiment with HCK. The “%Inh” value with HIPK1 is on record as 49%; with HIPK2, 36%; with HIPK3, 44%; in the experiment on HIPK4 it was 48%; in the experiment on HPK1 it was 41%; in the experiment with HUNK it was 0%. Moreover, the entries for the “%Inh” value in the experiment with ICK and in the experiment with IGF1R were 44% and 0%, respectively.

In the case of `CN1CCN(Cc2cccc(-c3ccc4c(Nc5ccc(Oc6ccccc6)cc5)ccnc4c3)c2)CC1` [GW578342], the “%Inh” value is listed as 83% in the experiment on FYN; 3% in the experiment on GAK; 0% in the experiment with GCN2(Kin.Dom.2,S808G); 1% with GRK1; 2% in the experiment on GRK2; 37% in the experiment on GRK3. Besides, the “%Inh” value in the experiment on GRK4 is recorded as 0%; with GRK7, 0%; with GSK3A, 16%; in the experiment on GSK3B (setting [1]), 0%; in the experiment on HASPIN, 17%; with HCK, 95.1%. Further, the “%Inh” value was found to be 0% with HIPK1; 2% in the experiment on HIPK2; 0% in the experiment on HIPK3; 0% with HIPK4; 25% in the experiment with HPK1; 11% in the experiment on HUNK. In addition, the “%Inh” value was found to be 0% with ICK and 5% in the experiment with IGF1R.

Regarding `COc1cccc(-c2ccc3c(NC(=O)C4CC4)n[nH]c3n2)c1` [SB-710903], the “%Inh” value in the experiment on FYN is on record as 0%; in the experiment on GAK it was 3%; in the experiment with GCN2(Kin.Dom.2,S808G) it was 1%; in the experiment with GRK1, 5%; in the experiment with GRK2, 0%; in the experiment with GRK3, 75%. In addition, the “%Inh” value in the experiment on GRK4 was determined as 0%; in the experiment on GRK7, 0%; with GSK3A it was 88%; with GSK3B (1 µM), 43%; in the experiment on HASPIN it was 32%; in the experiment on HCK it was 0%. The “%Inh” value is 0% in the experiment on HIPK1; 0% in the experiment with HIPK2; 41% in the experiment with HIPK3; 10% in the experiment with HIPK4; 41% in the experiment with HPK1; 1% in the experiment on HUNK. The “%Inh” value is 23% in the experiment with ICK and 17% in the experiment on IGF1R.

In the case of `Cl.c1ccc(-c2ccc3c(Nc4ccc5[nH]ncc5c4)ccnc3c2)nc1` [GW440137], the “%Inh” value with FYN is 50%; with GAK, 68%; with GCN2(Kin.Dom.2,S808G), 0%; in the experiment with GRK1 it was 0%; with GRK2 it was 0%; in the experiment with GRK3 it was 22%. Also, the “%Inh” value with GRK4 was 0%; in the experiment on GRK7, 0%; with GSK3A, 16%; in the experiment on GSK3B (setting [1]), 17%; with HASPIN, 6%; in the experiment on HCK, 16%. Besides, the “%Inh” value amounted to 62% with HIPK1; 47% in the experiment on HIPK2; 51% in the experiment on HIPK3; 0% in the experiment with HIPK4; 23% with HPK1; 9% with HUNK. Also, the “%Inh” value is recorded as 0% with ICK and 12% in the experiment on IGF1R.

`O=C(Nc1cccc(-c2nn3ccccc3c2-c2ccnc(Nc3cccc(F)c3)n2)c1)c1c(F)ccc(F)c1Cl` [GSK357952]: the “%Inh” value stood at 66% in the experiment with FYN; 14% in the experiment on GAK; 1% in the experiment with GCN2(Kin.Dom.2,S808G); 5% with GRK1; 0% in the experiment with GRK2; 0% with GRK3. Further, the “%Inh” value came out at 5% in the experiment with GRK4; 0% with GRK7; 0% with GSK3A; 6% in the experiment on GSK3B (setting [1]); 0% with HASPIN; 99.1% with HCK. For the same molecule, the “%Inh” value with HIPK1 is 0%; in the experiment with HIPK2 it was 13%; in the experiment on HIPK3, 1%; with HIPK4, 51%; in the experiment with HPK1 it was 13%; with HUNK, 0%. Besides, the figures for the “%Inh” value in the experiment with ICK and in the experiment with IGF1R were 3% and 17%, respectively.

Consider `Cl.Cl.NCC(NCc1ccc(-c2ccnc3[nH]ccc23)s1)c1ccccc1` (stereo not shown) [GSK1321565], for which the “%Inh” value in the experiment with FYN was found to be 0%; with GAK, 34%; in the experiment with GCN2(Kin.Dom.2,S808G) it was 0%; in the experiment on GRK1, 50%; with GRK2 it was 0%; in the experiment with GRK3 it was 37%. Further, the “%Inh” value is reported as 82% in the experiment with GRK4; 83% in the experiment on GRK7; 0% with GSK3A; 0% with GSK3B (setting [1]); 99.8% in the experiment on HASPIN; 0% with HCK. Besides, the “%Inh” value is recorded as 53% with HIPK1; 55% with HIPK2; 71% in the experiment with HIPK3; 49% in the experiment on HIPK4; 66% with HPK1; 0% in the experiment with HUNK. Also, the “%Inh” value in the experiment with ICK and in the experiment on IGF1R was 0% in each case.

In the case of `COC(=O)Nc1nc2ccc(Oc3ccc(NC(=O)Nc4cc(C(F)(F)F)ccc4F)cc3)cc2n1C.Cl` [GW692089], the “%Inh” value is given as 0% with FYN; 0% in the experiment on GAK; 0% in the experiment with GCN2(Kin.Dom.2,S808G); 0% with GRK1; 0% in the experiment with GRK2; 49% in the experiment on GRK3. Also, the “%Inh” value is on record as 6% with GRK4; 0% in the experiment with GRK7; 9% with GSK3A; 0% in the experiment on GSK3B (setting [1]); 50% with HASPIN; 0% with HCK. In addition, the “%Inh” value amounted to 0% in the experiment on HIPK1; 3% in the experiment with HIPK2; 0% with HIPK3; 69% in the experiment on HIPK4; 0% in the experiment with HPK1; 12% with HUNK. For the same molecule, the “%Inh” value with ICK and in the experiment on IGF1R was 0% in each case.

Consider `Nc1ncc(-c2ccc3nccc(-c4ccncc4)c3c2)cc1S(=O)(=O)N1CCOCC1` [GSK1627798], for which the “%Inh” value in the experiment on FYN turned out to be 14%; in the experiment on GAK, 6%; with GCN2(Kin.Dom.2,S808G), 3%; with GRK1, 1%; in the experiment with GRK2, 0%; in the experiment on GRK3 it was 17%. Moreover, the “%Inh” value with GRK4 is listed as 1%; with GRK7, 0%; in the experiment on GSK3A, 1%; in the experiment on GSK3B (setting [1]) it was 3%; with HASPIN, 50%; in the experiment on HCK, 0%. In addition, the “%Inh” value with HIPK1 is 37%; in the experiment with HIPK2, 15%; in the experiment with HIPK3 it was 25%; in the experiment with HIPK4, 76%; in the experiment with HPK1, 49%; in the experiment on HUNK it was 0%. Moreover, the entries for the “%Inh” value in the experiment with ICK and with IGF1R were 36% and 35%, respectively.
